# Compound activity deposited in PubChem by National Center for Advancing Translational Sciences (NCATS).
# Chronic BCR inh = chronic active BCR signaling inhibition; ABC-DLBCL IkBa-CBG/CBR reporter, luminescence ratio, 4 h; Potency, µM (top dose mostly 46.1 µM), for inactives: at the top dose activity change, negative = inhibition, actives largely listed as inhibitors; actives 0.05% (n = 340,000); AID 493014; active = well fitted inhibition curve with a large enough effect in the signal ratio, with a control signal flat, not every such curve was filed as active; inconclusive = small, poorly fitted or top-dose-only effect, or effect the other way, or a change in a side signal; the % refers to the signal ratio;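 note: potency is the fitted concentration of half-maximal effect; plate controls were basal doxycycline-induced cells for no effect and cells given 10 µM MG132 for full effect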
#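 Compounds up to 46 uM were incubated four hours with TMD8 cells whose green CBG68 luciferase is fused to IkappaBalpha; red CBR luminescence normalised the signal, and concentration-effect curves were fitted to fusion, red and ratio data.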
# MCF10A rerep = induces DNA re-replication in MCF 10a normal breast cells; MCF 10A DNA re-replication, Hoechst nuclear intensity, 48 h; Potency, µM (doses to about 46.1 µM), without a hit: top-dose activity, positive = re-replication, actives largely listed as activators; actives 2.9% (n = 350,000); AID 624296; note: potency is the fitted concentration of half-maximal effect; % of control where 0% means no effect; nearly all actives have a fitted effect of over 50% in size
# IL-1B inflam inh = inflammasome signaling inhibition, IL-1 beta readout | THP-1 LPS/ATP IL-1B secretion, AlphaLISA, 16 h; active compounds read low | activity change, % at 57.5 µM | actives 4.7% (n = 360,000) | AID 743279; in the data active = activity change below about -50%; inconclusive = mostly about -30% to -49%; note: % is set by controls: 0 for no effect and ±100 for the full control effect
#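 THP-1 cells pretreated 1 hr with compounds (up to 57.5 uM final), then stimulated with LPS (250 ng/mL final) plus ATP (1.25 mM final); secreted IL-1B measured by AlphaLISA after 16 hr, decreased signal indicating inhibition.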
# DT40 TDP1 no CPT = qHTS for Inhibitors of human tyrosyl-DNA phosphodiesterase 1 (TDP1): qHTS in cells in absence of CPT; Potency, µM (doses to about 46.2 µM), without a hit: at the top dose activity change, negative = growth inhibition, most hits filed as inhibitors; DT40 Tdp1-/- hTDP1 cells, no CPT, ATP luminescence, 48 h; AID 686978, 2013; actives 15% (n = 420,000); note: potency is the fitted concentration of half-maximal effect; % is set by controls: 0 for no effect and ±100 for the full control effect; nearly all actives have a fitted effect of over 55% in size
#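 Growth of hTDP1-complemented DT40 Tdp1-knockout cells is measured by ATP luminescence after at least 48 hr compound exposure at 37 °C, with DMSO substituting for the 20 nM CPT used in the parallel screen.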
# TDP1 cell CPT = DT40-hTDP1 cell growth loss with CPT. AID 686979. actives 12% (n = 420,000). chicken DT40 Tdp1-/-;hTDP1 cells + 20 nM CPT, ATP luminescence, 48 h. Potency, µM (top dose mostly 46.2 µM), for the others: top-dose activity change, negative = growth inhibition, actives largely listed as inhibitors; note: potency is the fitted concentration of half-maximal effect; % is set by controls: 0 for no effect and ±100 for the full control effect; nearly all actives have a fitted effect of over 55% in size
#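 Chicken DT40 Tdp1-/- cells stably complemented with human TDP1 were seeded at 400 cells/well in medium containing 20 nM camptothecin, exposed to pin-transferred compounds, and grown at 37 °C for at least 48 hr. Viability was read as ATP luminescence.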
# SW480 rereplic = induces DNA re-replication in SW480 colon adenocarcinoma cells; Potency, µM (series often up to 46.1 µM), for inactives: at the top dose re-replication activation, actives largely listed as activators; SW480 DNA re-replication, Hoechst DNA content imaging, 48 h; actives 1.8% (n = 340,000); note: potency is the fitted concentration of half-maximal effect; % of control where 0% means no effect; nearly all actives have a fitted effect of over 55% in size
#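 250 cells/well; 23 nL cpd via pin tool; 48 hr, 37 C, 5% CO2; Hoechst 40 min; imager read of total nuclear intensity, ex 405/em 500-530 nm.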
# An asterisk follows results filed as active; ? = inconclusive; . = not tested or not shown; [ ] = remark or other dose. A selection: hits, their analogues and other compounds. The true share with any hit is near 19%. Unless noted, calls come from the whole dose curve; as a rule, active = well fitted curve in the direction sought with a large enough effect; inconclusive = small, poorly fitted or top-dose-only effect, or another doubt; inactive = no such curve, though single readings can be large; an effect the other way counts as inactive or inconclusive.
SMILES,Chronic BCR inh,MCF10A rerep,IL-1B inflam inh,DT40 TDP1 no CPT,TDP1 cell CPT,SW480 rereplic
Cc1ccc(NC(=O)Nc2c(Cl)cccc2Cl)cn1,?,?,19,10µM*,?,?
O=C(N/N=C/c1ccc(Cl)cc1)c1sccc1OCc1ccc(F)cc1,?,1.6µM*,78,1.3µM*,1.2µM*,9.2µM*
Cc1ccccc1NC(=O)/C(C#N)=C/c1ccsc1,?,?,-9,-17%,-15%,0%
Cc1cccn2c(=O)c3cc(C(=O)NCC4CCCO4)c(=N)n(CCN4CCOCC4)c3nc12 (configuration not stated),19%,15µM*,-51*,-14%,12%,16µM*
CCOc1ccc(-c2cc3nc(C4CCN(C(=O)OC(C)(C)C)CC4)c(C(=O)Nc4cccc(C(F)(F)F)c4)cn3n2)cc1,.,.,.,?,16µM*,.
COc1ccc(N2C(=O)N3[C@H](c4ccc(Br)cc4)[C@@H]4C(=O)N(C(C)(C)C)C(=O)[C@@H]4[C@]3(Cc3ccccc3)C2=O)cc1,3%,0%,-20,-12%,-8%,?
COc1ccc([C@@H]2C[C@@H](c3ccccc3)Oc3cc(OC)c(OC)c(OC)c32)cc1,2%,1.2µM*,-11,?,?,-4%
Cc1ccccc1CN(c1ccc(C(=O)N2CCc3ccccc3C2)cc1)S(C)(=O)=O,?,?,-7,15µM*,12µM*,7%
COc1cc(NC(=O)c2noc3c2CC(C(C)(C)C)CC3)cc(OC)c1OC (configuration not stated),.,.,.,16µM*,21µM*,.
CCCCN1CC(C)(C)[C@H](CC(=O)NC)C1=O,.,.,12,-5%,9%,.
NC(=S)N=Nc1c(O)n(Cc2ccc(Br)cc2)c2ccccc12,?,5.8µM*,13,4.6µM*,5.2µM*,8.2µM*
O=C(NCCc1ccccc1)c1ccc(Cn2c(SCc3ccccc3F)nc3cccnc32)cc1,.,.,.,18µM*,16µM*,.
CCC(C)(C)n1nnnc1C(c1cc(OC)c(OC)c(OC)c1)N1CCN(c2ccccc2)CC1 (configuration not stated),?,1%,-3,-22%,-9%,-4%
Cc1cccc(C(=O)OCC(=O)N2CCCCCC2)c1C,0%,-12%,-27,21µM*,?,-4%
O=C(NCCN1CCOCC1)C1CCN(c2ncnc3c2sc2cccc(F)c23)CC1,-13%,0%,6,21µM*,12µM*,-11%
Cc1ccc(S(=O)(=O)N(C)C)cc1NC(=S)NC12CC3CC(CC(C3)C1)C2,-6%,?,-20,?,?,4%
COC(=O)c1cc(S(=O)(=O)N2CCN(c3ccc(C)cc3C)CC2)cn1C,.,.,.,-30%,?,.
Cc1nn(-c2ccccc2)c(=S)n1-c1ccccc1,-3%,-1%,42,13µM*,21µM*,1%
CCn1c(=O)n(CC)c2cc(N3CCCC3)c(NC(=O)c3ccc(OC)c(Br)c3)cc21,-4%,?,-4,12µM*,16µM*,-2%
COC(=O)c1ccccc1NC(=O)c1cc(-c2ccc(Cl)cc2)on1,.,.,.,-1%,-16%,.
O=C(c1ccco1)N1CCN(C2CN(C3CCCCC3)S(=O)(=O)C2)CC1 (configuration not stated),.,.,29,-11%,-8%,.
COc1ccc(CCn2c(=N)c(C(=O)NCC3CCCO3)cc3c(=O)n4ccccc4nc32)cc1 (configuration not stated),-4%,17%,-15,8.2µM*,5.8µM*,10%
CC(=O)c1cccc(NC(=O)C2CCCN2S(=O)(=O)c2cccc3cccnc23)c1 (configuration not stated),?,0%,0,-28%,?,2%
O=C(OCc1ccccc1)N1C[C@H](O)[C@H](O)C[C@@H]1c1c(Cl)cccc1Br,.,.,11,-13%,-17%,.
Cc1ccc(-c2onc(C)c2C)cc1S(=O)(=O)N1c2ccccc2CC1C (configuration not stated),.,.,.,16µM*,?,.
SMILES,Chronic BCR inh,MCF10A rerep,IL-1B inflam inh,DT40 TDP1 no CPT,TDP1 cell CPT,SW480 rereplic
Cc1cccc(-c2nc3c4ccccc4nc(N4CCN(c5ccccc5F)CC4)n3n2)c1,.,.,.,-8%,-2%,.
Cc1ccc(Cc2c(-c3cccc(Cl)c3)nc3cc(C)c(Br)c(C)n23)cc1,.,.,0,?,-43%,.
CN1CCN(CCCNC(=O)CCc2nnc3n(Cc4ccccc4Cl)c(=O)c4ccccc4n23)CC1,6%,15%,-13,0%,-18%,-12%
Cc1ccc(C(=O)NCC2CCCN2S(=O)(=O)c2ccc(C)cc2)cc1 (configuration not stated),3%,-1%,-14,?,?,-64%
CCOC(CN=c1nc(N(C)C)ss1)OCC,.,?,-101*,0.73µM*,0.58µM*,?
C/C(=N\NC(=O)c1ccc(Cl)cc1)c1ccc2[nH]ccc2c1,?,0%,13,?,10%,-1%
CN(Cc1cccs1)C(=O)Cn1cnc2cc([N+](=O)[O-])ccc2c1=O,?,0.82µM*,0,-12%,?,-13%
Nc1nc(NCCCN2CCOCC2)nc(Nc2ccc(F)cc2)c1[N+](=O)[O-],-1%,?,16,?,?,8%
COCCN1C(=O)c2oc3cc(C)cc(C)c3c(=O)c2C1c1cccc(O)c1 (configuration not stated),.,.,.,-20%,5%,.
Cc1ccc(NC(=O)c2cccc(S(=O)(=O)N3CCCCC3)c2)cc1,?,?,-7,?,-17%,-1%
CC(C)(C)C1CCc2c(sc3nc(-c4cc5cc(Cl)ccc5oc4=O)[nH]c(=O)c23)C1 (configuration not stated),.,.,.,12%,0%,.
C=CCn1c(SCc2cc(C(C)=O)ccc2OCC)nc2ccccc2c1=O,-18%,1µM*,51,0.82µM*,1.6µM*,1.8µM*
